Only a sample is shown.
aSyn 5UTR act = Activators working through SNCA 5'UTR binding (MLPCN); alpha-synuclein 5'UTR reporter, activators screen; activity score, % (tested at 7.5 µM), hits read low; 7.1% of 300,000 active; in the data active = activity score below about -60%
* hit, by the source's call.

What do the screens show for `CCOC(=O)c1sc(NC(=S)NC(=O)C23CC4CC(CC(C4)C2)C3)cc1C`?
aSyn 5UTR act: -104*

How did Cc1nc2c(cc(Oc3ccc(S(=O)(=O)N4CCOCC4)cn3)c3ccsc32)s1 do in these assays?
aSyn 5UTR act: -89*

How did N#CCc1nc(CSc2nc3ccccc3o2)cs1 do in these assays?
aSyn 5UTR act: -134*

What do the screens show for `CCSc1nn2c(=O)c3ccccc3nc2s1`?
aSyn 5UTR act: -120*

How did Clc1ccc(N=NN2CCOCC2)cc1 do in these assays?
aSyn 5UTR act: -70*

What do the screens show for `O=C(Nc1ccc(N2CCCC2)c(Cl)c1)c1ccco1`?
aSyn 5UTR act: -113*

Results for COCCCNC(=O)/C=C1\Sc2ccccc2N(Cc2ccccc2F)C1=O ?
aSyn 5UTR act: -94*

How did COC(=O)c1cc(-c2c(C)nn(-c3ccccc3)c2C)n[nH]1 do in these assays?
aSyn 5UTR act: -87*

How did N#C/C(=C\c1ccc([N+](=O)[O-])cc1)c1nc(C2CC2)cs1 do in these assays?
aSyn 5UTR act: -84*

What do the screens show for `Cc1ccc(/C=N/NC(=O)NC23CC4CC(CC(C4)C2)C3)o1`?
aSyn 5UTR act: -83*

How did O=C(Nc1ccc(Cl)cn1)Nc1ccccc1Cl do in these assays?
aSyn 5UTR act: -87*

Results for COc1ccc(C2=NCN(c3ccc(C)cc3)C(=S)N2)cc1 ?
aSyn 5UTR act: -138*

What do the screens show for `CC(C)C1Oc2ccccc2C(=O)N(CC(=O)c2ccc3c(c2)OCCO3)C1=O` (stereo not drawn)?
aSyn 5UTR act: -224*

What do the screens show for `COc1ccc(-n2c(C)cc(C(=O)CSc3ccc(NC(C)=O)cc3)c2C)cc1`?
aSyn 5UTR act: -89*

How did CCOC(=O)N1CCN(C(=O)c2cc(COc3c(F)cccc3F)on2)CC1 do in these assays?
aSyn 5UTR act: -151*

What do the screens show for `COc1ccc(Nc2nc(-c3ccc(OC)cc3)cs2)cc1`?
aSyn 5UTR act: -106*

How did Cc1ccc(-c2nnc(SCC#CCOC(=O)c3cccs3)o2)cc1 do in these assays?
aSyn 5UTR act: -71*

Results for O=C(O)c1cccc(-n2cc(-c3cccc(C(F)(F)F)c3)cn2)c1 ?
aSyn 5UTR act: -128*

How did Fc1cccc(/C=N/Nc2cc(N3CCOCC3)ncn2)c1 do in these assays?
aSyn 5UTR act: -108*

How did Cc1ccc(C(=O)Nc2ccc3c(c2)nc2n3CCSC2)cc1 do in these assays?
aSyn 5UTR act: -67*

Results for CNC(=O)c1csc(-c2ccc(C)cc2)n1 ?
aSyn 5UTR act: -81*

Results for CCN(CC)C(=O)Oc1ccc2cc(Br)ccc2c1 ?
aSyn 5UTR act: -87*

What do the screens show for `CCc1ccc2[nH]c(=O)c(CN(Cc3nnnn3C3CCCC3)C3CCCCC3)cc2c1`?
aSyn 5UTR act: -70*

How did O=C(Nc1ccn(Cc2ccccc2F)n1)c1ccc(COc2ccc(Br)cc2)cc1 do in these assays?
aSyn 5UTR act: -68*

Results for CCCC(C)NC(=O)c1ccc(-c2ccccc2)cc1 (stereo not drawn) ?
aSyn 5UTR act: -109*

What do the screens show for `N#CC(C#N)=Cc1c(N2CCN(c3ccccc3)CC2)nc2ccccn2c1=O`?
aSyn 5UTR act: -72*

Results for Cc1nc(SCC(=O)c2ccc(Cl)s2)c2oc3ccccc3c2n1 ?
aSyn 5UTR act: -94*

Results for O=C(N/N=C/c1nn(-c2ccccc2)cc1-c1ccc(Cl)cc1)c1ccncc1 ?
aSyn 5UTR act: -64*

Results for c1cncc(C2Nc3ccccc3-c3nc4ccccc4n32)c1 (stereo not drawn) ?
aSyn 5UTR act: -92*

What do the screens show for `Cc1ccc(C(=O)Nc2c3c(nn2C(C)(C)C)CS(=O)(=O)C3)cc1[N+](=O)[O-]`?
aSyn 5UTR act: -79*

How did Cc1c(Cl)cccc1NC(=O)c1cc(-c2ccccc2O)n[nH]1 do in these assays?
aSyn 5UTR act: -206*

How did C/C(=C\C(=O)Nc1nccs1)c1ccccc1 do in these assays?
aSyn 5UTR act: -197*

What do the screens show for `O=C(c1cc2ccccc2o1)c1cccs1`?
aSyn 5UTR act: -134*

How did COc1ccc(Nc2cc3n(c(=O)n2)CCc2cc(OC)c(OC)cc2-3)c(C)c1 do in these assays?
aSyn 5UTR act: 80

Results for CCOc1ccc(-c2cnc3ccccc3n2)cc1 ?
aSyn 5UTR act: 92

How did CCn1nnnc1SCC(=O)Nc1ccc2c(c1)OCCO2 do in these assays?
aSyn 5UTR act: -118*

Results for O=C(O)c1cccc(COc2ccccc2Cl)c1 ?
aSyn 5UTR act: 103

What do the screens show for `CCC(C)NC(=O)c1cc(-c2ccccc2O)on1` (stereo not drawn)?
aSyn 5UTR act: -83*

What do the screens show for `Cc1ccc(NCCC(=O)c2cccs2)cc1Cl`?
aSyn 5UTR act: -87*

How did O=[N+]([O-])c1ccccc1-c1cc(-c2ccccc2O)n[nH]1 do in these assays?
aSyn 5UTR act: -256*

How did O=C(Nc1cccc(-c2nc3ccccc3s2)c1)C1=COCCO1 do in these assays?
aSyn 5UTR act: -82*

How did Cn1c(=O)c(C(=O)Nc2ncccc2O)c(O)c2ccccc21 do in these assays?
aSyn 5UTR act: -147*

How did CC(C)OC(=O)Nc1ccc2c(c1)N(C(=O)N1CCN(C)CC1)c1ccccc1CC2 do in these assays?
aSyn 5UTR act: -62*

What do the screens show for `NNc1nc(-c2ccccc2Cl)nc2sc3c(c12)CCCC3`?
aSyn 5UTR act: -200*

What do the screens show for `Nc1ccc(Oc2cccc(Oc3ccc(N)cc3)c2)cc1`?
aSyn 5UTR act: 87

What do the screens show for `COc1ccc(C([O-])=Nc2ccc[n+](-c3nc4ccccc4nc3NS(=O)(=O)c3ccccc3)c2)cc1`?
aSyn 5UTR act: 84

Screening data: PubChem, Broad Institute
